Measured values: PubChem BioAssay (NCATS)
Records with an inconclusive call do not appear. Active and inactive are the calls of the source. Unless noted, the call rests on the fitted dose curve; in most records, active means well fitted curve in the direction sought with a large enough effect; inconclusive means small, poorly fitted or top-dose-only effect, or another doubt; inactive means no such curve, though single readings can be large; an effect the other way counts as inactive or inconclusive.

Legend:
[1] = HPAF-II 18hr Apoptosis Induction qHTS against the NCATS CANVASS Library (AID 1347360)
Summary of the method: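 Caspase-Glo 3/7 luminescence (DEVD substrate) after 15 min RT; HPAF-II, 500 cells/well, 18 h compound exposure at 37 degrees C, qHTS series; doxorubicin control 0.1nM - 4uM.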

[2] = HEK293 12hr Apoptosis Induction qHTS against the NCATS CANVASS Library (AID 1347361)
Summary of the method: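 500 HEK293 cells/well; cpds pin-transferred, 11-pt conc series; 12 h, 37 degrees C/5% CO2; Caspase-Glo 3/7 added, 15 min RT dark; luminescence.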

[3] = system: NAD(P)H diaphorase (Clostridium kluyveri); assay: Diaphorse counterscreen qHTS: Assay Interference Panel against the NCATS CANVASS Library (AID 1347362)
Summary of the method: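 Clostridium kluyveri diaphorase in PBS + 0.01% Tween-20 preincubated 15 min with compounds. Resazurin and NADH then added for 5 min at room temperature in the dark; resorufin fluorescence read (ex 525, em 598).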

[4] = molecular target: Luciferin 4-monooxygenase (Photinus pyralis) (UniProt P08659); assay: Firefly luciferase counterscreen qHTS: Assay Interference Panel against the NCATS CANVASS Library (AID 1347363)
Summary of the method: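 Purified P. pyralis luciferase (0.04 ug/mL, 4x reagent) added to Tris-acetate buffer with 0.013 mM D-luciferin, 0.013 mM ATP and 13.3 mM Mg-acetate; compounds preincubated 15 min, then luminescence read after 5 min, RT.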

[5] = KB-8-5-11 Cancer Cell Toxicity qHTS against the NCATS CANVASS Library (AID 1347364)
Summary of the method: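 KB-8-5-11 cells, 500/well in DMEM + 10% FBS, given compounds in an 11-point series. Incubated 72 h at 37 °C. Viability by CellTiter-Glo luminescence. Confirmation also run with 1 uM tariquidar.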

[6] = qHTS for ATAD5 Agonist screened against the NCATS CANVASS Library (AID 1347367)
Summary of the method: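 Luminescence read-out: ATAD5-driven luciferase in stably transfected HEK 293T cells, which rises post-transcriptionally with DNA damage. Cells were exposed 16hr at 37C to test compound; a CellTiter-Fluor fluorescence read (1hr) measured viability first.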

[7] = MCF7 Cancer Cell Toxicity qHTS against the NCATS CANVASS Library (AID 1347369)
Summary of the method: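 Luminescent ATP signal (CellTiterGlo) served as the cytotoxicity read-out after MCF7 breast cancer cells had been incubated 72 hr at 37C with natural products in an 11-point titration.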

[8] = qHTS for ATAD5 Antagonist screened against the NCATS CANVASS Library (AID 1347370)
Summary of the method: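 HEK293T cells with stably integrated ATAD5-luciferase reporter, 2000/well, 5 h attachment; compounds plus 10 µM 5-fluorouridine, 16 h at 37 °C. Luciferase luminescence read, with CellTiter-Fluor viability read first.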

[9] = J3T Cancer Cell Toxicity qHTS against the NCATS CANVASS Library (AID 1347371)
Summary of the method: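 J3T dog glioma cells, 500 per well, treated 72 h at 37C with compounds (11-point qHTS); viability from ATP content by CellTiterGlo luminescence; bortezomib titration as control.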

[10] = molecular target: Nuclear receptor subfamily 1 group I member 3 (Homo sapiens) (UniProt Q14994); assay: qHTS for Constitutive Androstane Receptor (CAR) Antagonist screened against the NCATS CANVASS Library (AID 1347372)
Summary of the method: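 HepG2 cells stably carrying hCAR and CYP2B6-2.2kb luciferase reporter, 2500 cells/well, compound with 50 nM CITCO agonist for 24hr at 37C. ONE-Glo luminescence measured CAR activity; CellTiter-Fluor read viability.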

[11] = molecular target: Nuclear receptor subfamily 1 group I member 3 (Homo sapiens) (UniProt Q14994); assay: qHTS for Constitutive Androstane Receptor (CAR) Agonist screened against the NCATS CANVASS Library (AID 1347373)
Summary of the method: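 HepG2 cells stably carrying hCAR and a CYP2B6-2.2kb luciferase reporter, treated 24hr at 37C with compounds plus 1.5uM PK11195; activation by ONE-Glo luminescence, viability by CellTiter-Fluor.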

[12] = 10-beta competent E. coli microbial cell viability qHTS against the NCATS CANVASS Library (AID 1347376)
Summary of the method: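 10-beta competent E. coli (0.2 OD) were exposed overnight at 37C to compounds in an 11-point series. Viability was read as ATP-dependent BacTiter-Glo luminescence after 20 min at room temperature.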

[13] = qHTS for H2AX Agonists against the NCATS CANVASS Library (AID 1347378)
Summary of the method: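 TR-FRET readout (ex 320 nm, em 665/620 nm ratio) of phospho-H2AX (S139) in CHO-K1 lysates. Cells treated 3 hr at 37C with compound titration, 0.76% DMSO; lysis 30 min, antibody detection 24 hr at RT.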

[14] = qHTS for Inflammasome Signaling Inhibitors: IL-1-beta AlphaLISA screen against the NCATS CANVASS Library (AID 1347379)
Summary of the method: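 THP-1 cells pretreated 1 hr with compound (up to 57.5 uM final), then stimulated with LPS (250 ng/mL final) and ATP (1.25 mM final). Secreted IL-1B measured by AlphaLISA after 16 hr; glyburide as positive control.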

[15] = qHTS for Antimalaria activity screened against the NCATS CANVASS Library (AID 1347380)
Summary of the method: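 Red blood cells infected with P. falciparum Dd2 (2.5% hematocrit final, 0.3% parasitemia) were exposed to compounds in an 11-point qHTS series for 72 hr at 37C under 5% O2 and 5% CO2. Lysis buffer with SYBR Green was then added for 18 hr, and fluorescence was read at 485/535 nm.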

[16] = Inflammasome Signaling qHTS Counterscreen: IL-1-beta AlphaLISA counterscreen against the NCATS CANVASS Library (AID 1347381)
Summary of the method: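 Cell-free interference check: compounds added to medium spiked with 4 pg purified IL-1β. Anti-IL-1β acceptor beads (6 ug/mL) with 0.6 nM biotinylated antibody added for 1 h at RT, then streptavidin donor beads (24 ug/mL) for 30 min in the dark. AlphaLISA read at 680/615 nm.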

[17] = Cytotoxicity qHTS for assessment of Hepg2 cells membrane integrity screened against the NCATS CANVASS Library (AID 1347387)
Summary of the method: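 HepG2 cells (2000/well) attached overnight, then exposed 5 hr at 37C to compounds in an 11-point series (0.59 nM - 46 uM final). LDH release from damaged membranes read fluorometrically (CytoTox-ONE; 560/590 nm) after 10 min at room temperature.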

[18] = qHTS for activators of Nrf2/ARE signaling pathway screened against the NCATS CANVASS Library (AID 1347391)
Summary of the method: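 ARE-bla HepG2 beta-lactamase reporter cells exposed to compounds for 16 h at 37C; CCF4 substrate 2 h, fluorescence at ex 405 nm, em 460/530 nm. Viability by CellTiter-Glo luminescence.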

[19] = qHTS for activators of dead-cell proteases activity screened against the NCATS CANVASS Library (AID 1347392)
Summary of the method: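 HepG2 cells, 2000/well, attached 18 h at 37C, then exposed to compounds (11-point qHTS) for 5 h. Dead-cell protease release read as luminescence from cell-impermeant AAF-aminoluciferin substrate after 15 min at room temperature.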

[20] = Vero-766 cells viability qHTS against the NCATS CANVASS Library: Counterscreen for Zika virus inhibition assay (AID 1347394)
Summary of the method: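 CellTiter-Glo luminescence, lower signal indicating cytotoxicity. Vero 766 cells without Zika virus, 1000 cells/well, plated overnight, then treated 72 h at 37C across an 11-point series.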

[21] = qHTS for inhibitors of Wild type Zika virus screened against the NCATS CANVASS Library (AID 1347396)
Summary of the method: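 Protection against wild-type Zika cytopathic effect is measured in African green monkey Vero 766 cells exposed to an 11-point compound series. Surviving cells are quantified by CellTiter Glo luminescence after 72 h.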

[22] = Viability qHTS for inhibitors of the SERCaMP assay screened against the NCATS CANVASS Library (AID 1347400)
Summary of the method: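 SH-SY5Y-GLuc SERCaMP MJH297-derived cells, 1000/well, plated 4 h, then exposed to compounds in an 11-point qHTS series for 48 h at 37C. Viability read as CellTiter-Glo luminescence.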

[23] = Redox Reaction Profiling qHTS: Assay Interference Panel against the NCATS CANVASS Library (AID 1347401)
Summary of the method: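 Compounds in 11-point series incubated with 5 uM resazurin and 200 uM DTT in 50 mM HEPES pH 7.3, 50 mM NaCl. Resorufin fluorescence (Ex 525/Em 598) read before and after 15 min in the dark.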

[24] = qHTS for inhibitors of Rabies Virus screened against the NCATS CANVASS Library (AID 1347402; calls by dose curve)
[25] = NCATS anti-infectives library activity on HEK293 viability as a counter-qHTS vs the C. elegans viability qHTS (AID 1745854)
Summary of the method: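 HEK293 cells (1,500/well) exposed 24 hr at 37C to 1:5 titrations, up to 41.7 uM final; counter-screen to a C. elegans viability qHTS. Viability by CellTiter-Glo luminescence after 10 min at room temperature; digitonin as control.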

[26] = NCATS anti-infectives library activity on the primary C. elegans qHTS viability assay (AID 1745855; calls by dose curve)
Summary of the method: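 Viability read-out is GFP fluorescence of PE254-GFP-FLuc C. elegans, measured by laser cytometry (488 nm) at day 0, 3 and 7. Ten L1 worms per well were incubated 7 days at 21 °C with compounds and bacterial capsules in S medium.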

Measured: Potency

Chain of Nuclear receptor subfamily 1 group I member 3 (Homo sapiens) (Q14994 whole entry, looked up): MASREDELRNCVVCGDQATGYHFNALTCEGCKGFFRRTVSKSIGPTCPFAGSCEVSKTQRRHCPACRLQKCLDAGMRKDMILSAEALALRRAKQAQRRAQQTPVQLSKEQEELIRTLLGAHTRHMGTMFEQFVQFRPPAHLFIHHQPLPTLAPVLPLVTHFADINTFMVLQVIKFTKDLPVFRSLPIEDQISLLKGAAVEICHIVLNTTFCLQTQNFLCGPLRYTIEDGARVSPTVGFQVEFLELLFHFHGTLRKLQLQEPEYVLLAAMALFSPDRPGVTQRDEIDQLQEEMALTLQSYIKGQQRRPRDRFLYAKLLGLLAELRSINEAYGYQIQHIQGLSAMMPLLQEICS
Chain of Luciferin 4-monooxygenase (Photinus pyralis) (P08659 whole entry, looked up): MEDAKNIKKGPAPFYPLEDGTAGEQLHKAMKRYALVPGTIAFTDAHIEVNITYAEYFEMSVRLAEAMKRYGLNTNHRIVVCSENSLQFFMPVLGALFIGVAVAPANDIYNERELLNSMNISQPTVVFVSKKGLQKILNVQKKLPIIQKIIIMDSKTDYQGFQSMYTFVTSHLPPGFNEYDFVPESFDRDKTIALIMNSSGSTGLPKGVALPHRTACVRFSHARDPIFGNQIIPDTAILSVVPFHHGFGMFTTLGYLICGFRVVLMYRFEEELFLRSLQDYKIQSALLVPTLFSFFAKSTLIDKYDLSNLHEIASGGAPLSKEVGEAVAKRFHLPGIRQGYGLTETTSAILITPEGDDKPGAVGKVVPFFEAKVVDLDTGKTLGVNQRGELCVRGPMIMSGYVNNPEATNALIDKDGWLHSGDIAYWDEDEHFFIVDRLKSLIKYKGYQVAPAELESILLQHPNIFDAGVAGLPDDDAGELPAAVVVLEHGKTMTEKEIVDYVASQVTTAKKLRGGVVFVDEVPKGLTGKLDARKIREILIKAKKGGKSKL

CN(C)Cc1c[nH]c2ccccc12
inactive: [1] | [2] | [3] | [4] | [5] | [6] | [7] | [8] | [9] | [10] | [11] | [12] | [13] | [14] | [15] | [16] | [17] | [18] | [19] | [20] | [21] | [22] | [23] | [24] | [25] | [26]
